# Results published in ChEMBL document CHEMBL3988442, “University of Dundee, Small-Polar-MMV Screening Library” (2021).
# The campaign covered roughly 48,000 compounds. About 13,000 (27%) showed an effect of 50% or more. The list shows a part of the results.
# System: Wolbachia pipientis
# Experiment: Anti-Wolbachia Cell-Based Screen
# Format: functional
# Parameters: scale not given: in the data most compounds retested in dose-response had high values
# Conditions: 5 µM
row,SMILES,Percent Effect
1,CCc1ncc2c(n1)CN(C(=O)CC(C)NC(C)=O)C2 (stereo not drawn),-5.882%
2,CS(=O)(=O)N1CCC2(CC1)CC(Oc1ccccn1)CO2.O=C(O)C(F)(F)F (stereo not drawn),10.24%
3,CCC1CN(C(=O)c2[nH]nc(C)c2Br)CCO1 (stereo not drawn),-57.1%
4,Cc1ccc2c(c1)C1(CC2)CCN(CC(=O)O)CC1.O=C(O)C(F)(F)F,-2.152%
5,Fc1cnc(N2CCOCC3(CCCN(c4nncs4)C3)C2)nc1 (stereo not drawn),-12.3%
6,COc1ccnc(N2CCN(C(=O)CN3CCCC3=O)CC2)n1,-1.755%
7,Cc1cnn(CC2CCCN2Cc2coc(-c3cccs3)n2)c1 (stereo not drawn),-13.53%
8,Cc1ccc(N2CC3(CCN(Cc4nccn4C)C3)CC2=O)s1.O=C(O)C(F)(F)F (stereo not drawn),20.39%
9,Cc1nnc(CN2CCOC(c3ccc(Cl)cc3)C2)o1 (stereo not drawn),-9.345%
10,Cc1cccc(CN2CCCC2c2cccc(CCC(=O)O)n2)c1 (stereo not drawn),96.42%
11,Cn1cc(C(=O)N2CCCCC2CCc2ccc(O)cc2)cn1 (stereo not drawn),-2.601%
12,Cc1nnc([C@@H]2CCO[C@@H]3CCN(C(=O)Cc4ccccn4)C[C@@H]32)o1,-1.99%
13,O=C1CC(c2ncc(-c3ccc4c(c3)OCCO4)[nH]2)CN1C1CCCC1 (stereo not drawn),12.43%
14,CC(C)(C)c1n[nH]c(C2CN(C(=O)CCC3CC3)CCO2)n1 (stereo not drawn),-7.383%
15,CCC(=O)N1CCCC(C(=O)N2CCN(c3cnn(C)c(=O)c3)CC2)C1 (stereo not drawn),6.032%
16,COc1ccccc1NC(=O)NCc1nnc(SC)n1C,134.3%
17,Cc1ccc(CN2CCCC3(CCCN3S(C)(=O)=O)C2)s1.O=C(O)C(F)(F)F (stereo not drawn),2.867%
18,Cc1nc(C)n(C2CCCN(C(=O)c3cc(C(N)=O)cs3)C2)n1 (stereo not drawn),0.8263%
19,O=C(Nc1cccnc1-n1cncn1)C1CCC1,-13.11%
20,OC1(CN2CCCC2)COCCN(c2ncnc3[nH]ccc23)C1 (stereo not drawn),7.822%
21,CC(C)CN1CCC(C(=O)NCCNC(=O)c2ccccc2)CC1,10.43%
22,O=C(c1ccccn1)N1CCc2ncnc(-c3ccncc3)c2CC1,88.26%
23,Cc1cc(O)cc(=O)n1CCCC(=O)Nc1n[nH]c2ccccc12,106.8%
24,Cc1nn(C)c(C)c1OCC(=O)NCC(O)c1ccsc1 (stereo not drawn),4.904%
25,Cc1ccccc1-c1cncc(C2CCN(C3CCOCC3)CC2)n1,110.9%
26,O=C1CCCN1CC1CCCCN1C(=O)Nc1cccc(F)c1 (stereo not drawn),-9.718%
27,OC[C@H]1CCCN1c1nccc(-c2c[nH]nc2C2CCCCC2)n1,103.3%

row,SMILES,Percent Effect
1,O=C(O)c1ccc(CCNC(=O)C2(O)Cc3ccccc3C2)cc1,0.991%
2,CNc1nc2c(s1)C(=O)CN(C(=O)NCCc1ccccc1)C2,90.96%
3,CCc1nc(CN2CCCN(C(=O)c3ccco3)CC2)cs1,109.2%
4,CN(C)Cc1nn(C)c2c1CN(C(=O)Nc1cccc(F)c1)C2,-15.2%
5,COc1ccc(CSCC(O)CO)c(Cl)c1 (stereo not drawn),-5.402%
6,CN(Cc1coc(-c2ccccc2)n1)CC1CCCN1c1cccnn1 (stereo not drawn),26.49%
7,COc1ccccc1-n1cc(C(=O)NCCn2nc(C)nc2C)cn1,116.2%
8,CCc1noc(C)c1C(=O)NCc1cc[nH]n1,-9.348%
9,OCCC1CN(c2nc(-c3cccnc3)nc3c2CCNCC3)CCO1 (stereo not drawn),-11.64%
10,CCOc1ccc(C#N)cc1NCC(=O)NC1(C#N)CCCC1,87.98%
11,CN(C)S(=O)(=O)c1ccc(CNC(=O)C2CC(=O)N(C(C)(C)C)C2)cc1 (stereo not drawn),129.4%
12,O=C(c1cccs1)N1CCC(Cn2nc(-c3ccco3)ccc2=O)CC1,-6.925%
13,Cc1noc(C2CCC3(CCN(C(=O)c4cc(C5CC5)on4)CC3)O2)n1 (stereo not drawn),104.1%
14,Cc1cc(C)nc(N2CCC(NCCSc3nnnn3C)CC2)n1,-14.51%
15,Cc1cnn(CCCOc2ccc3c(c2)OCO3)c1,-11.3%
16,CC[C@H](C)[C@H](NC(=O)Cc1csc(-c2cccc(Cl)c2)n1)C(=O)O,-0.2804%
17,CC(C)C(C)N(C)Cc1nnc(-c2ccco2)o1 (stereo not drawn),-1.497%
18,CCC(CC)NC(=O)Cn1cc(C(N)=O)c(-c2ccccc2)n1,-10.51%
19,CC(NCCCc1cnn(C)c1)c1ccc(Cl)s1 (stereo not drawn),3.726%
20,O=C(O)C(F)(F)F.O=C(c1ccc[nH]1)N1CCCn2c(CNC3CCC3)nnc2C1,88.36%
21,O=C1CC(c2ccsc2)c2sc(C(=O)O)c(-c3ccccc3)c2N1 (stereo not drawn),15.35%
22,c1cc2c(cc1-c1noc3c1CN(C1CCSC1)CC3)OCO2 (stereo not drawn),2.821%
23,Cn1ccnc1C(=O)N[C@@H]1CN(CC2CCOCC2)[C@@H]2CCCO[C@@H]21.O=C(O)C(F)(F)F,97.93%
24,O=c1cc(N2CCNCC2)cnn1Cc1noc(C2CCCC2)n1,5.676%
25,CC(C)(C)OC(=O)N1CCC[C@H](NCC2=CCCOC2)C1,-0.302%
26,COc1cc(-c2noc(C(CC(C)C)N3CCCCC3=O)n2)ccn1 (stereo not drawn),-8.352%
